Screening data from PubChem BioAssay.
LGR2 antag: Drosophila LGR2 receptor signaling inhibition; HEK293 LGR2, CRE-luciferase, bursicon-stimulated, 4 h; inhibition, % at 9.99 µM; actives 0.35% (n = 380,000);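 active = drop in luminescence signal, shown as inhibition above about 50% in the replicate tests, limit read from the data, passing the limit was not always enough; inconclusive = probably only some replicates passing the limit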;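 also: agonist challenge used bursicon conditioned medium at about half maximal strength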
TRPM1 prom inh: inhibitors of MITF-driven TRPM1 promoter in melanoma cells; SK-MEL-5 TRPM1 promoter luciferase, 24 h; inhibition, % at 12.5 µM; actives 0.83% (n = 330,000);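 active = mean inhibition across replicates of 60% or more, whatever share of single replicates reaches that level; inconclusive = some that reach 60%, reason not given; inactive = mean inhibition across replicates below 60%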
EWS-Fli block: EWS/Fli transcriptional activity inhibition. A673 NR0B1-luciferase reporter, viability-normalised. inhibition, % at 12.6 µM. actives 0.67% (n = 350,000). AID 651661;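 active = mean inhibition of at least 50% after viability correction, with every replicate also passing that limit; inconclusive = mean reaches 50% but only one of two replicates passes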;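 also: firefly luciferase signal divided by Alamar Blue viability fluorescence both relative to DMSO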
LMP1 NFkB inh: reduces LMP1-driven NF-kappaB luciferase signal. inhibition, % at 12.5 µM. actives 0.69% (n = 350,000). LMP1-induced NF-kappaB luciferase reporter cells, luminescence. AID 504558; in the data active = inhibition above about 41%; inconclusive = no clear call, values can overlap the other calls;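 also: 0% = neutral control wells and 100% = reference inhibitor control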
PAX8 inh HTS: PAX8 transcriptional activity inhibition; RMG-I TPO-luciferase reporter, SteadyGlo, 24 h; inhibition, % at 12.6 µM; actives 1.2% (n = 360,000);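 active = mean replicate inhibition at least 60% with every replicate also reaching 60%; inconclusive = only one of the two criteria is met; inactive = mean below 60% and not all replicates reaching 60%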;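 also: luciferase light reporting Pax8 driven TPO promoter activity; plate controls were median of neutral control wells for no effect and mitoxantrone controls for full effect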
Shn3 inh set2: inhibitors of Schnurri-3 3'UTR reporter in osteoblasts. inhibition, % at 12.5 µM. actives 0.52% (n = 360,000). Clone20 osteoblast Shn3 3'UTR firefly luciferase, 24 h. AID 588674;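 active = mean inhibition of at least 75% with every replicate also reaching 75%; inconclusive = mean inhibition at least 75% but some replicate below; inactive = mean inhibition below 75%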;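 also: 0% = median of neutral control wells and 100% = pilot-screen positive control compound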
Starred values were filed as active, the others as inactive; ? = inconclusive; . = no result given. Most compounds without a hit are left out; they make up all but 2.2% or so of the library.

SMILES	LGR2 antag	TRPM1 prom inh	EWS-Fli block	LMP1 NFkB inh	PAX8 inh HTS	Shn3 inh set2
C[C@H](CO)N1C[C@H](C)[C@H](CN(C)C(=O)CC2CC2)Oc2cc(C3=CCCC3)ccc2S1(=O)=O	0	.	-2	.	.	.
O=[N+]([O-])c1c(NCCCO)cc(Sc2nc3ccccc3s2)c2nonc12	6	70*	.	2	.	90*
C[C@H](CO)N1C[C@H](C)[C@H](CN(C)S(=O)(=O)c2cccc(F)c2)OCc2ccccc2-c2c(n(C)c3ccccc23)C1=O	7	.	11	8	104*	6
Cc1ccsc1/C=N/NC(=O)c1cc(-c2ccncc2)nc2ccccc12	22	22	41	0	69*	-2
O=C(/C=C/c1ccc([N+](=O)[O-])cc1)Nc1cccc(C(=O)Nc2ccccc2C(=O)O)c1	-4	2	1	-3	-3	-4
C=Cc1ncc(OC)c2c1[nH]c1ccccc12	.	82*	.	-12	.	12
COC(=O)c1cccc(NC(=S)Nc2ccc(Cl)c(Cl)c2)c1	-12	3	-14	13	-2	.
Cc1ccc(Oc2c(C(N)=O)cc([N+](=O)[O-])cc2[N+](=O)[O-])cc1	11	92*	.	12	23	93*
C[C@@H]1CN([C@@H](C)CO)S(=O)(=O)c2ccc(-c3cccnc3)cc2O[C@@H]1CN(C)C(=O)CC1CC1	1	.	6	.	.	.
C[C@@H](NC(=O)C[C@@H]1C[C@H]2c3cc(NC(=O)CN(C)C)ccc3O[C@H]2[C@@H](CO)O1)c1ccccc1	3	.	6	.	-7	.
O=C(CN1CCOCC1)NCC[C@@H]1CC[C@H](NC(=O)Nc2ccc(F)cc2)[C@@H](CO)O1	6	.	1	.	1	.
CN(Cc1ccc(F)cc1)C(=O)CN1CCN(S(=O)(=O)c2ccc3c(c2)OCCCO3)CC1	-15	.	12	48*	40	-14
CC=Cc1ccc2n(c1=O)C[C@H]1[C@H](CO)[C@@H](C(=O)NCC3CC3)[C@@H]2N1S(=O)(=O)c1cn(C)cn1 (mixture of isomers)	-5	.	-6	.	-7	.
O=C(N/N=C/c1ccccc1O)c1cccc(C(F)(F)F)c1	-19	38	.	8	27	93*
O=C(NCc1ccc2c(c1)OCO2)C(C(=O)c1ccccc1)n1cc(Cl)ccc1=O (stereo unspecified)	0	10	-5	-17	85*	-38
CC(=O)Oc1ccc(/C=C2/CCc3ccccc3C2=O)cc1	55*	-72	74*	3	-40	-88
FCCCOc1ccc(-c2nccc(-c3ccccn3)n2)cc1	-46	-41	-22	-6	-12	-21
C[C@H](CO)N1C[C@H](C)[C@@H](CN(C)C(=O)CN(C)C)Oc2cc(-c3cccnc3)ccc2S1(=O)=O	8	.	-9	.	.	.
COc1cc(SC)ccc1C(=O)Nc1ccc(Br)cn1	.	57	73*	51*	3	75
CCCN1[C@@H]2c3ccc(-c4ccccc4)c(=O)n3C[C@@H]2[C@@H](CO)[C@@H]1C(=O)OC	-3	.	-1	.	0	.
CC1(C(=O)NCc2ccco2)Cc2c(-c3cccc(C(F)(F)F)c3)ccnc2O1 (stereo unspecified)	5	.	39	.	10	17
C[C@@H]1CN([C@H](C)CO)C(=O)c2c(c3ccccc3n2C)-c2ccccc2CO[C@H]1CN(C)C(=O)[C@H](C)c1ccccc1	-3	.	-3	.	-9	.
CN(C)C(=O)c1cccc(-c2ccc3c(c2)[C@@H]2[C@@H](CCN2C(=O)C2CCCCC2)[C@H](CO)N3)c1	6	.	-2	.	10	.
CC(C)C#Cc1ccc([C@@H]2[C@@H](CO)N3CCCCN(C(=O)Nc4ccccc4)C[C@@H]23)cc1	8	.	4	.	18	.
Cc1ccc(SCc2[nH]nc3c2C(c2ccc(C)o2)C(C#N)=C(N)O3)cc1 (stereo unspecified)	4	-10	7	66*	.	-13
SMILES	LGR2 antag	TRPM1 prom inh	EWS-Fli block	LMP1 NFkB inh	PAX8 inh HTS	Shn3 inh set2
Cc1cc(NC(=O)CSc2nc(-c3cccs3)nc3ccccc23)no1	-17	11	58*	22	27	23
C[C@@H]1CN([C@@H](C)CO)C(=O)c2cc(NC(=O)CCC(F)(F)F)ccc2O[C@@H](C)CCCCO[C@H]1CN(C)Cc1ccc(Cl)c(Cl)c1	9	.	16	.	47	.
CC(C)NC(=O)N(C)C[C@@H]1Oc2c(NC(=O)Nc3ccc4c(c3)OCO4)cccc2C(=O)N([C@@H](C)CO)C[C@@H]1C	-6	.	-23	.	-35	.
CSc1cccc(NC(=O)c2cnn3ccccc23)c1	-71	-97	-48	-18	-84	-68
CN(C)CCNC(=O)COc1ccc(C23CC4CC(CC(C4)C2)C3)cc1	5	70*	31	-3	-12	-25
Cc1nn(-c2ccccc2)c(Cl)c1C(=O)NCC(=O)O	.	8	.	-7	.	6
COc1ccc2c3c(n(C)c2c1)[C@H](CO)N(C(=O)C1CC1)CC31CCN(C(=O)c2ccncc2)CC1	-21	.	8	.	-2	.
Cc1ccc(-c2csc3ncnc(Sc4nnc(CN5CCCCCC5=O)o4)c23)cc1	.	85*	.	42*	111*	7
COc1ccc2oc(C(=O)N3CCN(C(c4ccccc4)c4ccccc4)CC3)c(C)c2c1	11	16	12	8	11	-23
Cc1cccc(/C(N)=N/OC(=O)c2ccc3c(c2)OCO3)c1	54*	-34	.	-23	-136	-28
COc1ccc(C[C@@H]2CCn3cc(nn3)COC[C@H](C(C)C)NC2=O)cc1	6	.	-8	.	-9	.
C[C@H]1CN([C@@H](C)CO)C(=O)c2cccc(NC(=O)Nc3ccc4c(c3)OCO4)c2O[C@@H]1CN(C)Cc1ccc(Cl)c(Cl)c1	-8	.	-9	.	-10	.
Cc1ccc(-c2nc(-c3ccncc3)no2)c(Cl)c1	75*	-10	56*	9	-34	-19
Cn1cccc1CC(=O)NNC(=S)Nc1ccccc1Cl	-36	12	-3	58*	-25	-8
CSc1nnc(-c2ccco2)n1-c1ccccc1	.	-4	.	2	.	89*
CC(C)CC[n+]1ccccc1/C=C/c1ccc(N(C)C)cc1	21	73*	49	36	82*	77
COc1ccc(-n2nc3c(N4CCC(C(=O)NCCc5ccccc5C)CC4)nnc(C)c3c2C)cc1	.	89*	.	1	.	78
CCCC(=O)Nc1ccc2c(c1)C(=O)N(C)C[C@@H](OC)[C@H](C)CN(Cc1ccccc1OC)[C@H](C)CO2	2	.	7	.	-14	.
C/C(=N/NC(=O)c1ccccn1)c1ccncc1	-18	-33	-68	-6	-69	-34
O=C(C[C@@H]1CC[C@H]2[C@@H](COC[C@H](O)CN2S(=O)(=O)c2cccc(Cl)c2)O1)Nc1ccc(-c2ccccc2)cc1	-4	.	4	.	67*	.
